Assay results published in publication PMC11995724, “Antibiotic target discovery by integrated phenotypic and activity-based profiling of electrophilic fragments” (Cell chemical biology, 2025).
Screen size: about 3,200 compounds; about 75 (2%) showed an effect of 50% or more. The list comes from a sample in which strong results are over-represented; it also holds similar structures and randomly drawn compounds.

What follows are compounds tested on T1, S. aureus MSSA476. Details: relative growth, OD600, TSB; 25 µM; inhibitor.
T1 construct: MSSA476
Set-up: species or system S. aureus MSSA476 (TSB) or V. cholerae SAD30 (LB); 384-well bacterial growth screen at 25 uM, OD600 relative to DMSO control

Row | SMILES | % of control remaining [%]
1 | C=CC(=O)NCc1nc(C2CC2)cs1 [2-A19, N-[(4-cyclopropyl-1,3-thiazol-2-yl)methyl]prop-2-enamide] | 138.207
2 | N#CC(=Cc1cccs1)C(=O)Nc1ccc(C(=O)O)cc1 [8-A04, 4-[2-cyano-3-(thiophen-2-yl)prop-2-enamido]benzoic acid] | 109.212
3 | COc1ccc(C2=NN(C(=O)CCl)C(c3cccc(C)c3)C2)cc1 (stereo not shown) [4-G20, 2-chloro-1-[3-(4-methoxyphenyl)-5-(3-methylphenyl)-4,5-dihydro-1H-pyrazol-1-yl]ethan-1-one] | 10.2906
4 | CC(=O)N1CCc2cc(C(=O)C(C)Cl)ccc21 (stereo not drawn) [10-L22, 1-(1-acetyl-2,3-dihydro-1H-indol-5-yl)-2-chloropropan-1-one] | 124.375
5 | N#CC(=Cc1sc2ccccc2c1Cl)C(=O)NC1CC1 [9-C18, 3-(3-chloro-1-benzothiophen-2-yl)-2-cyano-N-cyclopropylprop-2-enamide] | 110.262
6 | N#Cc1c(NC(=O)CCl)oc(-c2ccco2)c1-c1ccco1 [5-D10, 2-chloro-N-[4'-cyano-2'-(furan-2-yl)-[2,3'-bifuran]-5'-yl]acetamide] | 66.6667
7 | C=CC(=O)NCCc1nnc(C)s1 [3-G22, N-[2-(5-methyl-1,3,4-thiadiazol-2-yl)ethyl]prop-2-enamide] | 111.45
8 | CC(NC(=O)CCl)c1cn(-c2ccccc2)nn1 (stereo not shown) [5-O06, 2-chloro-N-[1-(1-phenyl-1H-1,2,3-triazol-4-yl)ethyl]acetamide] | 91.0747
9 | CC(Cl)C(=O)N1CCCN(C(=O)c2cc(Cl)cn2C)CC1 (stereo not shown) [7-N07, 2-chloro-1-[4-(4-chloro-1-methyl-1H-pyrrole-2-carbonyl)-1,4-diazepan-1-yl]propan-1-one] | 91.6797
10 | CCCC(=O)Nc1ccc(C(=O)C(C)Cl)cc1 (stereo not shown) [10-O06, N-[4-(2-chloropropanoyl)phenyl]butanamide] | 121.875
11 | CCN(CC)C(=O)c1cccc(NC(=O)CCl)c1 [5-I03, 3-(2-chloroacetamido)-N,N-diethylbenzamide] | 102.732
12 | NC(=O)Nc1ccc(C(=O)CCl)cc1 [10-J07, [4-(2-chloroacetyl)phenyl]urea] | 55.625
13 | N#CC(=Cc1ccccc1)C(=O)NC1CCCCCCC1 [8-G17, 2-cyano-N-cyclooctyl-3-phenylprop-2-enamide] | 98.9212
14 | Cc1c(C#N)c(NC(=O)CCl)n(Cc2ccco2)c1C [4-D09, 2-chloro-N-{3-cyano-1-[(furan-2-yl)methyl]-4,5-dimethyl-1H-pyrrol-2-yl}acetamide] | 96.0457
15 | Cc1cc(C(=O)CCl)c(C)n1-c1ccccn1 [10-C16, 2-chloro-1-[2,5-dimethyl-1-(pyridin-2-yl)-1H-pyrrol-3-yl]ethan-1-one] | 117.5
16 | C=CC(=O)N1CCc2c(nnn2CCOC)C1 [1-N05, 1-[1-(2-methoxyethyl)-1H,4H,5H,6H,7H-[1,2,3]triazolo[4,5-c]pyridin-5-yl]prop-2-en-1-one] | 84.7473
17 | C=CC(=O)N1CCC(C(=O)NCc2ncnn2CC)CC1 [3-P03, N-[(1-ethyl-1H-1,2,4-triazol-5-yl)methyl]-1-(prop-2-enoyl)piperidine-4-carboxamide] | 135.829
18 | CCCc1ccc(-c2csc(NC(=O)CCl)n2)cc1 [4-C09, 2-chloro-N-[4-(4-propylphenyl)-1,3-thiazol-2-yl]acetamide] | 5.717
19 | O=C(CCl)Nc1cccc(Oc2ccccc2)c1 [4-P19, 2-chloro-N-(3-phenoxyphenyl)acetamide] | 90.7099
20 | Cc1ccc(C=C(C#N)C(=O)Nc2nccs2)s1 [8-P13, 2-cyano-3-(5-methylthiophen-2-yl)-N-(1,3-thiazol-2-yl)prop-2-enamide] | 93.61
21 | CC(Cl)C(=O)Nc1sc(-c2ccccc2)cc1C(N)=O (stereo not shown) [4-H13, 2-(2-chloropropanamido)-5-phenylthiophene-3-carboxamide] | 58.3135
22 | O=C(CCl)Cc1cccc(Cl)c1 [10-E17, 1-chloro-3-(3-chlorophenyl)propan-2-one] | 119.375
23 | Cc1cccc(N(Cc2ccccc2)C(=O)CCl)c1 [6-O07, N-benzyl-2-chloro-N-(3-methylphenyl)acetamide] | 98

Row | SMILES | % of control remaining [%]
24 | O=C(CCl)Nc1nc(-c2ccccc2)cs1 [4-L04, 2-chloro-N-(4-phenyl-1,3-thiazol-2-yl)acetamide] | 143.306
25 | Cc1cc(C(=O)CCl)c(C)n1-c1ccc(C(C)C)cc1 [10-J12, 2-chloro-1-{2,5-dimethyl-1-[4-(propan-2-yl)phenyl]-1H-pyrrol-3-yl}ethan-1-one] | 5.3125
26 | N#CC(=Cc1ccc(Cl)c([N+](=O)[O-])c1)C(=O)N1CCCC1 [9-N05, 3-(4-chloro-3-nitrophenyl)-2-(pyrrolidine-1-carbonyl)prop-2-enenitrile] | 107.566
27 | O=C(CCl)c1ccccn1 [10-J03, 2-chloro-1-(pyridin-2-yl)ethan-1-one] | 51.875
28 | CCN(c1ccc(C(=O)CCl)cc1)S(C)(=O)=O [10-F04, N-[4-(2-chloroacetyl)phenyl]-N-ethylmethanesulfonamide] | 2.1875
29 | CC(=O)Nc1ccc(C(=O)CCl)cc1 [10-O12, N-[4-(2-chloroacetyl)phenyl]acetamide] | 6.875
30 | COc1ccccc1NC(=O)c1ccc(NC(=O)CCl)cc1 [4-O17, 4-(2-chloroacetamido)-N-(2-methoxyphenyl)benzamide] | 92.2344
31 | COc1cccc(N2C(=O)C=CC2=O)c1 [10-K03, 1-(3-methoxyphenyl)-2,5-dihydro-1H-pyrrole-2,5-dione] | 124.375
32 | Cn1ccnc1C(=O)CCl [10-C15, 2-chloro-1-(1-methyl-1H-imidazol-2-yl)ethan-1-one] | 93.75
33 | Cc1ccc(C2=NN(C(=O)CCl)C(c3cccs3)C2)cc1 (stereo not shown) [4-O22, 2-chloro-1-[3-(4-methylphenyl)-5-(thiophen-2-yl)-4,5-dihydro-1H-pyrazol-1-yl]ethan-1-one] | 88.0419
34 | CC(Cl)C(=O)N1CCN(C(C)c2cccc(C#N)c2)CC1 (stereo not shown) [7-P22, 3-{1-[4-(2-chloropropanoyl)piperazin-1-yl]ethyl}benzonitrile] | 115.542
35 | CC(=O)c1cccc(S(=O)(=O)N2CCN(C(=O)CCl)CC2)c1 [4-F05, 1-[4-(3-acetylbenzenesulfonyl)piperazin-1-yl]-2-chloroethan-1-one] | 105.574
36 | C=CC(=O)NCc1ccc(C(=O)N2CCCOC(C)(C)C2)cc1 [3-N06, N-{[4-(2,2-dimethyl-1,4-oxazepane-4-carbonyl)phenyl]methyl}prop-2-enamide] | 118.764
37 | CC(C)Oc1ccccc1C=C(C#N)C(=O)Nc1ccc(Cl)cc1 [9-L20, N-(4-chlorophenyl)-2-cyano-3-[2-(propan-2-yloxy)phenyl]prop-2-enamide] | 108.464
38 | CCOc1ccc(-n2c(C)cc(C(=O)CCl)c2C)cc1 [10-K08, 2-chloro-1-[1-(4-ethoxyphenyl)-2,5-dimethyl-1H-pyrrol-3-yl]ethan-1-one] | 38.75
39 | C=CC(=O)NC(C)c1cnc(C(F)(F)F)s1 (stereo not shown) [2-A05, N-{1-[2-(trifluoromethyl)-1,3-thiazol-5-yl]ethyl}prop-2-enamide] | 119.06
40 | Cn1c(-c2ccccc2)c(C(=O)CCl)c2ccccc21 [10-N04, 2-chloro-1-(1-methyl-2-phenyl-1H-indol-3-yl)ethan-1-one] | 49.0625
41 | CC(=O)N(C)Cc1ccc(C(=O)CCl)cc1 [10-H04, N-{[4-(2-chloroacetyl)phenyl]methyl}-N-methylacetamide] | 111.875
42 | N#CC(=Cc1c(Cl)cccc1Cl)C(=O)NCCc1ccccc1 [8-B14, 2-cyano-3-(2,6-dichlorophenyl)-N-(2-phenylethyl)prop-2-enamide] | 39.834
43 | CCOc1ccccc1NC(=O)C(C)Cl (stereo not shown) [6-M10, 2-chloro-N-(2-ethoxyphenyl)propanamide] | 106.195
44 | O=C(CCl)c1ccc2c(c1)CCN(C(=O)C(F)(F)F)C2 [10-E09, 1-[6-(2-chloroacetyl)-1,2,3,4-tetrahydroisoquinolin-2-yl]-2,2,2-trifluoroethan-1-one] | 20.625
45 | C=CC(=O)N(CC)CC(=O)N1CCCC1c1cn(C)nc1C (stereo not drawn) [2-N12, N-{2-[2-(1,3-dimethyl-1H-pyrazol-4-yl)pyrrolidin-1-yl]-2-oxoethyl}-N-ethylprop-2-enamide] | 110.009
46 | O=C(CCl)Nc1cccc(NC(=O)c2ccccc2)c1 [6-A03, N-[3-(2-chloroacetamido)phenyl]benzamide] | 76.1463
